Test [1] relates to PRMT1 (protein arginine N-methyltransferase 1). Kind of test: small molecules binding arginine methyltransferase PRMT1 – biochemical, small-molecule microarray, 635 nm fluorescence, primary screen (AID 1088).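 Note: binding of Prmt1 protein to compounds spotted on small-molecule microarray slides.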 Particulars: higher = more signal.
The nature of test [2]: growth effects on S. cerevisiae YJM789 – YJM789 clinical isolate, OD600, 24 h, basal, primary screen (AID 1089).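 Note: growth of clinical yeast isolate S. cerevisiae YJM 789 seeded 1000 cells per well; test concentration not given here.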 Particulars: higher = more signal, called active from +8 up or from −8 down.
Test [3] is described as follows: S. pombe growth modifiers, basal conditions – strain 972, OD600, 24 h, no modulator, primary screen (AID 1090).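 Note: basal condition with compound alone and no growth modifier present; test concentration not given here.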 The note with it: S. pombe 972 growth, higher = more signal, called active from +8 up or from −8 down.
Test [4] can be described thus: budding yeast growth modifiers under rapamycin – strain BY4716, OD600, 96 h, primary screen (AID 1091). Note: test concentration not given here. The note with it: S. cerevisiae BY4716 + rapamycin, higher = more signal, called active from +8 up or from −8 down.
Test [5] deals with Torsin-1A-interacting protein 2 (Homo sapiens) (UniProt Q8NFQ8). In words: small molecules binding lysate-expressed LULL1 – cell lysate, human LULL1 lysate, 635/667 nm fluorescence, primary screen (AID 1092).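 Note: probe is lysate of COS7 cells overexpressing human LULL1; score merges per-feature 667 nm fluorescence with signal-to-noise.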 The note with it: small-molecule microarray, hLULL1 lysate binding, 635 nm fluorescence; higher = more signal.
Test [6] is described as follows: optical density change of DRC41 E. coli – strain DRC41, OD650, 24 h, E. coli filamentation project, primary screen (AID 1093).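 Note: MC1000 strain lacking acrAB efflux and sulA so SOS filamentation is blocked; test concentration not given here.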 Particulars: E. coli DRC41 growth, higher = more signal, called active from +8 up or from −8 down.
A short description of test [7]: probe aLefty2 binding to arrayed compounds – biochemical, biotinylated probe, 635/667 nm fluorescence, primary screen (AID 1094).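 Note: score merges spot fluorescence near 667 nm with spot signal-to-noise ratio.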 Particulars: small-molecule microarray, higher = more signal.
For test [8], the system named is Noggin (protein binding on small-molecule microarray). In words: small molecules binding Noggin protein – biochemical, 635/667 nm fluorescence, primary screen (AID 1095).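 Note: score merges 667 nm feature fluorescence with signal to noise over triplicate slides.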 Particulars: 635 nm fluorescence, higher = more signal.
The target in test [9] is Neurogenic locus notch homolog protein 3 (Homo sapiens) (UniProt Q9UM47). In words: small molecules binding NOTCH3 protein – biochemical, 635/667 nm fluorescence, primary screen (AID 1096). Particulars: small-molecule microarray, 635 nm fluorescence, higher = more signal.
Test [10] can be described thus: probe aEGFR binding to arrayed compounds – biochemical, biotinylated probe, 635/667 nm fluorescence, primary screen (AID 1097).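 Note: probe is a biotinylated anti-EGFR antibody binding compounds printed on slides; score combines fluorescence near 667 nm and signal to noise of each spot.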 Particulars: small-molecule microarray, higher = more signal.
In test [11] the test system is Plasmodium falciparum Sir2 (PF13_0152, Sir2A). In words: Plasmodium falciparum Sir2A binding compounds – biochemical, small-molecule microarray, 635 nm fluorescence, primary screen (AID 1098).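 Note: score merges spot fluorescence intensity with its signal-to-noise ratio.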 The note with it: fluorescence 635 nm, higher = more signal.
A short description of test [12]: probe aDKK1 binding to arrayed compounds – biochemical, biotinylated probe, 635/667 nm fluorescence, primary screen (AID 1099).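 Note: score merges 667nm spot fluorescence with signal to noise across triplicate slides; reference of the scale not given here.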 The note with it: small-molecule microarray, higher = more signal.
Test [13] can be described thus: probe aCHRDL2 binding to arrayed compounds – biochemical, biotinylated probe, 635/667 nm fluorescence, primary screen (AID 1100). Particulars: small-molecule microarray, higher = more signal.
A short description of test [14]: change in splice reporter luminescence, either direction, cell-based, HEK293, spliceosome inhibition project, primary screen (AID 1101).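 Note: HEK293 cells carrying a splicing-competent luciferase reporter gene; test concentration not given here.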 The note with it: HEK293 splicing luciferase reporter, 24 h, higher = more signal, called active from +8 up or from −8 down.
For test [15], the target named is Fibroblast growth factor 10 (Homo sapiens) (UniProt O15520). Kind of test: compounds binding fibroblast growth factor 10 – biochemical, small-molecule microarray, 635 nm fluorescence, primary screen (AID 1102). Particulars: FGF10 binding, fluorescence 635 nm, higher = more signal.
Test [16] relates to glycogen synthase kinase-3 (GSK3A per assay name; protocol says GSK3B). Kind of test: compounds binding glycogen synthase kinase-3 – biochemical, small-molecule microarray, 635 nm fluorescence, GSK3A, primary screen (AID 1103). Note: the record names both GSK3A and GSK3B. Particulars: fluorescence 635 nm, higher = more signal.
The target in test [17] is Epidermal growth factor receptor (Homo sapiens) (UniProt P00533). Kind of test: compounds binding epidermal growth factor receptor – biochemical, small-molecule microarray, 635 nm fluorescence, primary screen (AID 1104).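 Note: score merges 667 nm emission intensity with spot signal to noise over triplicate slides.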 Particulars: EGFR binding, higher = more signal.
In test [18] the target is Follistatin-related protein 3 (Homo sapiens) (UniProt O95633). Kind of test: compounds binding follistatin-related protein 3 – biochemical, small-molecule microarray, 635 nm fluorescence, primary screen (AID 1105).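 Note: score merges emission near 667 nm and signal to noise per printed spot across three slides.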 The note with it: FSTL3 binding, higher = more signal.
The target in test [19] is Dickkopf-related protein 1 (Homo sapiens) (UniProt O94907). Kind of test: small molecules binding DKK1 protein – biochemical, small-molecule microarray, 635 nm fluorescence scan, primary screen (AID 1106).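 Note: score merges emission near 667 nm with signal to noise over three replicate slides.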 Particulars: higher = more signal.
The test system of test [20] is Inhibin beta A chain (activin A). In words: small molecules binding activin A – biochemical, small-molecule microarray, 635 nm fluorescence scan, primary screen (AID 1107).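 Note: mouse activin A protein probed at 4.33 µg/mL on printed slides; score merges bound-protein fluorescence near 667 nm with spot signal-to-noise.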 Particulars: INHBA, higher = more signal.

The structures appear in SMILES notation. Calls of active or inactive are those of the source.

Epidermal growth factor receptor (Homo sapiens), sequence (P00533 whole entry, looked up): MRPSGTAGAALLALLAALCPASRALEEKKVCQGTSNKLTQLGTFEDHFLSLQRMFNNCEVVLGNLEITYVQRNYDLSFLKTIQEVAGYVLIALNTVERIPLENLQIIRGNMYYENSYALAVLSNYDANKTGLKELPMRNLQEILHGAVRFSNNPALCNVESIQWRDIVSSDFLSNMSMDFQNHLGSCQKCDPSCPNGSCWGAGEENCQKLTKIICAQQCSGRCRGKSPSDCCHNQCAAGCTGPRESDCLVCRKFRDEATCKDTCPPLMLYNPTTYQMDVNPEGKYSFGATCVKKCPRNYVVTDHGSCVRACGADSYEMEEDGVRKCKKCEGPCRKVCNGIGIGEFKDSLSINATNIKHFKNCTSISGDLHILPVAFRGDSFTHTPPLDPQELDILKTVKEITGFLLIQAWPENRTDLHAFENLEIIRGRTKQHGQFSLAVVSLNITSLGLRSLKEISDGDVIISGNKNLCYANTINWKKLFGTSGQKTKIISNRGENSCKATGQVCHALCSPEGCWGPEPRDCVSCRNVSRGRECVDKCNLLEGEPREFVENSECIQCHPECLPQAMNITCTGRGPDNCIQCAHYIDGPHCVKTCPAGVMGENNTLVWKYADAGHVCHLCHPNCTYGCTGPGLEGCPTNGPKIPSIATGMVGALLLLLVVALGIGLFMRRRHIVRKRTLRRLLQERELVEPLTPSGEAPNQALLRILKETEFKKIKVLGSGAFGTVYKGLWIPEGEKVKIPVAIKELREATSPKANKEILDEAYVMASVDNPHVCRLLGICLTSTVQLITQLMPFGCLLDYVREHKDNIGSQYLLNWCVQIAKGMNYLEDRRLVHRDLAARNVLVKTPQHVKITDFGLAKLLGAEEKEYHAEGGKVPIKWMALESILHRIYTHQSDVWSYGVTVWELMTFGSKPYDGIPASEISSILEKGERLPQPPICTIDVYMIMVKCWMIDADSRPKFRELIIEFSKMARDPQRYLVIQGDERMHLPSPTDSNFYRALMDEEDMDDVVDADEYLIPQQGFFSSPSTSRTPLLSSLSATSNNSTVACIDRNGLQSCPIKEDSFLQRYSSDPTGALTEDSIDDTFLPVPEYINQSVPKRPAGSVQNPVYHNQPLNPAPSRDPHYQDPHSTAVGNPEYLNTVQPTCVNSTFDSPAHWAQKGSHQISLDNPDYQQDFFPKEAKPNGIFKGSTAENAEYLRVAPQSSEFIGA
Neurogenic locus notch homolog protein 3 (Homo sapiens), sequence (Q9UM47 whole entry, looked up): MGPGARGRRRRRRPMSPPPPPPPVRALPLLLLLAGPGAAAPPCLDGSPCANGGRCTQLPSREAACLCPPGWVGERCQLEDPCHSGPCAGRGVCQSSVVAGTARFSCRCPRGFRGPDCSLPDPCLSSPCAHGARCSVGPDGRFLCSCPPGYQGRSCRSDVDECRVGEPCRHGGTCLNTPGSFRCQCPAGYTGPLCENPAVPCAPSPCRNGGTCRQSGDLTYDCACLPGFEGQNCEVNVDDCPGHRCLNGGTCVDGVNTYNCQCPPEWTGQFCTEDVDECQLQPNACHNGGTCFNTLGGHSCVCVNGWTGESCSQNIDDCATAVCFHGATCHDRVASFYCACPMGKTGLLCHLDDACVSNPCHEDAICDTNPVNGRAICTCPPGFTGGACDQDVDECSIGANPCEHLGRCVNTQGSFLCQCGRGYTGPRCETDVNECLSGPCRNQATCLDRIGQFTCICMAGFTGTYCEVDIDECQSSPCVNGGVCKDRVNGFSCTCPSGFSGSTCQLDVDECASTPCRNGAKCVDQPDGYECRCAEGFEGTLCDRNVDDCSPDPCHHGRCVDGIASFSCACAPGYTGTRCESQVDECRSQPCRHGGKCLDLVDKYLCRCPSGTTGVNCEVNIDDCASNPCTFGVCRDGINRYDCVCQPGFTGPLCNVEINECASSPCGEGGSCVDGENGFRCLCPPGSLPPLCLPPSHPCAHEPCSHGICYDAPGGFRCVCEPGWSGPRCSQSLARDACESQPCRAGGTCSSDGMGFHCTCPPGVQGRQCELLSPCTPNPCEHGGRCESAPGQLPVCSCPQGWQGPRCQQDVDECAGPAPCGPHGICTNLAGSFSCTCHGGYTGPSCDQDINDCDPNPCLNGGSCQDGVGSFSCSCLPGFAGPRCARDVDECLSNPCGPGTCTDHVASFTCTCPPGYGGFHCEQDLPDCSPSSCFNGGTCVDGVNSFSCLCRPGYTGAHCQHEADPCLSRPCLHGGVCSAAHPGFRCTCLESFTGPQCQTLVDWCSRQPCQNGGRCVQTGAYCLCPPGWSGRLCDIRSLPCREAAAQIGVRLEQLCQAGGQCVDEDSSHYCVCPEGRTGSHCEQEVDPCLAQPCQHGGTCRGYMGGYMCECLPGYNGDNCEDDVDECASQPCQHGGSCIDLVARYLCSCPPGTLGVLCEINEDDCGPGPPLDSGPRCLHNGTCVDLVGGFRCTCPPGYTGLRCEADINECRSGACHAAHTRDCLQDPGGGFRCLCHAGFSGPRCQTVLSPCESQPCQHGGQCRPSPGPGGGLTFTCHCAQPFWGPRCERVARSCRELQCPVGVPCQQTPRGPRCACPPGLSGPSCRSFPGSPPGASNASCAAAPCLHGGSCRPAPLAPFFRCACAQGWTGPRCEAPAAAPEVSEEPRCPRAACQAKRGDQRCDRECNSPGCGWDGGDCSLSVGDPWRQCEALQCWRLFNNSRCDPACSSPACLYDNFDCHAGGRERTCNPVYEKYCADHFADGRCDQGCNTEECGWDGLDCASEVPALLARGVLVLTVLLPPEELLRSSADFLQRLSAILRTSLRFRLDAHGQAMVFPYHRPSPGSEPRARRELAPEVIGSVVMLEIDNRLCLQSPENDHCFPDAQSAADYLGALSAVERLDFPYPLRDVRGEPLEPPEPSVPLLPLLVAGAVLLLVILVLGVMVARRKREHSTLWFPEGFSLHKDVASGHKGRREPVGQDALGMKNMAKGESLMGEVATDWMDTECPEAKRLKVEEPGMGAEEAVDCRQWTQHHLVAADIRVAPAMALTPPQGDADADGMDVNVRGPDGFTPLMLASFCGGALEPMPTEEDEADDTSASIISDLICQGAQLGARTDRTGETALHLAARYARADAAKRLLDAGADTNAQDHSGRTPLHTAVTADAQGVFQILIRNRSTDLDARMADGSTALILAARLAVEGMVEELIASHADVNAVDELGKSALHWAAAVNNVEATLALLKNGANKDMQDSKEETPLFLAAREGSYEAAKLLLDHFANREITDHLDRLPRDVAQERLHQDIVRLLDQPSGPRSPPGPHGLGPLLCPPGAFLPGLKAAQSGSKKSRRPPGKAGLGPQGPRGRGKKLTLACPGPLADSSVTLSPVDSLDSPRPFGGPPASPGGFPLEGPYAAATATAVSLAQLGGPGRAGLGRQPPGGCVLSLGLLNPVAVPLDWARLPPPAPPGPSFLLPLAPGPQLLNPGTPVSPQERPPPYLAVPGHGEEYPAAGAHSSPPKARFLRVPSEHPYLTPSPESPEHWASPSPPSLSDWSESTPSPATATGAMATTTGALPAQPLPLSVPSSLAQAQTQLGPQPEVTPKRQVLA
Follistatin-related protein 3 (Homo sapiens), sequence (O95633 whole entry, looked up): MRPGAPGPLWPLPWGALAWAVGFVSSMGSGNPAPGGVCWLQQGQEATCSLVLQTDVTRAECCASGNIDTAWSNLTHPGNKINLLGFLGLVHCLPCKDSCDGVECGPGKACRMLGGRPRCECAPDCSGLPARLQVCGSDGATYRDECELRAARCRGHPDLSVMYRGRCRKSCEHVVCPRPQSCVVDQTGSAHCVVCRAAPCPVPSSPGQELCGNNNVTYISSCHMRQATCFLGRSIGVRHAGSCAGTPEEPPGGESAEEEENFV
Torsin-1A-interacting protein 2 (Homo sapiens), sequence (Q8NFQ8 whole entry, looked up): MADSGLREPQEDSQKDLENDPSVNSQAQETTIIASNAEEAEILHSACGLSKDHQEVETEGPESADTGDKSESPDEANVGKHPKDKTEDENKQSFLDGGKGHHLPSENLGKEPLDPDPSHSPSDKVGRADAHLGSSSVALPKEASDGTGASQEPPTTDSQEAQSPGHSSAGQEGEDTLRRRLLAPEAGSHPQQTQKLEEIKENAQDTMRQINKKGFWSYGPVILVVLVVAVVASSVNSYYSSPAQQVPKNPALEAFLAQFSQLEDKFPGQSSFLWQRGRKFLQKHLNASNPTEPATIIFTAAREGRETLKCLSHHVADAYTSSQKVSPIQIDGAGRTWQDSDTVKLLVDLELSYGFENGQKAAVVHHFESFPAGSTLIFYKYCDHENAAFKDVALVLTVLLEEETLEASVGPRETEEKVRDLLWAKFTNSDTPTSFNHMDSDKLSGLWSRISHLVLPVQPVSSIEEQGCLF
Fibroblast growth factor 10 (Homo sapiens), sequence (O15520 whole entry, looked up): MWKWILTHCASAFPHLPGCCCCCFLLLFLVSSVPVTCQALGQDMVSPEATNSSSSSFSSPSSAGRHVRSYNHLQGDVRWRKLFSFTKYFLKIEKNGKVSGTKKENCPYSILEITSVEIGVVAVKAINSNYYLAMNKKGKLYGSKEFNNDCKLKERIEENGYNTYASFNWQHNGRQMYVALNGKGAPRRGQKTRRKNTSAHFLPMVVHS
Dickkopf-related protein 1 (Homo sapiens), sequence (O94907 whole entry, looked up): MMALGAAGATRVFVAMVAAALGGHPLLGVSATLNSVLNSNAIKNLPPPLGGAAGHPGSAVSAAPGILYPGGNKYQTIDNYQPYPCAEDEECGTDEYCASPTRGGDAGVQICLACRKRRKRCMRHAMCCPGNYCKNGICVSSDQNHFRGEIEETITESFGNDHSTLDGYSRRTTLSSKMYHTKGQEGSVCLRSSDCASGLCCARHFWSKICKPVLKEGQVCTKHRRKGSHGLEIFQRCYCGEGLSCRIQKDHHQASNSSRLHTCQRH

Take `CCOC(=O)C1=CCC(c2cccc3ccccc23)N(S(=O)(=O)c2ccc(C)cc2)C1` (stereo not given): the composite z-score in test [1] is 0.614; in [5], 1.64; in test [7], 0.346; in test [8], -0.375; in [9], 0.976; in test [10] it was 0.211. Also, the composite z-score in test [11] was determined as 0.471; in [12] it was 0.981; in [13] it was 0.596; in [15], 0.279; in test [16], 0.912; in [17], 0.385. The results for the composite z-score in test [18], in test [19] and in test [20] were 0.681, -0.141 and 1.41, respectively. The z-score was -0.109 (inactive) in test [2]; 1.4 (inactive) in test [3]; 3.55 (inactive) in test [4]; -0.461 (inactive) in test [6]; 0.664 (inactive) in test [14].
As for `CC(C)N1CC=CC23O[C@@H]4/C=C\CCCOC(=O)C4[C@H]2C(=O)N(CCCCCO)[C@@H]3C1=O` (stereo not given in full), the composite z-score is -2.15 in test [1]; -0.467 in [5]; -0.208 in test [7]; -1.65 in [8]; -1.89 in test [9]; -0.364 in test [10]. Further, the composite z-score in test [11] is 0.21; in [12], -0.195; in [13], 0.632; in test [15], -0.655; in [16] it was -1.42; in [17] it was -1.97. Further, the composite z-score in [18] is -1.04; in [19], -1.09; in test [20], 0.213. Moreover, the z-score is -0.927 (inactive) in test [2]; -1.16 (inactive) in test [3]; -0.693 (inactive) in [4]; 1.67 (inactive) in test [6]; 0.0946 (inactive) in test [14].
With `C=C(CCCC)C(=O)CC[C@@H](OC(C)=O)c1ccccc1OCCO`, the composite z-score in test [1] is 0.0077; in test [5] it was -0.325; in [7], -0.214; in [8] it was -0.61; in test [9] it was -0.524; in [10], -0.232. Further, the composite z-score in [11] was 1.34; in [12], -0.283; in [13], -0.16; in test [15] it was -0.675; in test [16], -1.31; in test [17], -1.36. The composite z-score in test [18] was -1.06; in [19], -0.376; in [20], 0.857. Further, the z-score was -0.837 (inactive) in test [2]; -18.7 (active) in test [3]; -1.57 (inactive) in [4]; 0.682 (inactive) in test [6]; 0.419 (inactive) in test [14].
Consider `CC1=C([C@H](O)CCc2ccccc2)[C@H](CO)[C@@H]2C(=O)N(Cc3ccccc3)C(=O)[C@@H]2C1`, for which the composite z-score is -0.262 in test [1]; -0.2 in test [5]; 0.0769 in [7]; 0.932 in [8]; 0.497 in [9]; -0.085 in test [10]. The composite z-score in test [11] was 0.0539; in [12], -0.264; in test [13] it was -0.551; in test [15] it was 0.27; in [16] it was -0.453; in [17], -0.176. Further, the results for the composite z-score in test [18], in test [19] and in test [20] were 0.785, 0.28 and 0.317, respectively. The z-score was -0.466 (inactive) in test [2]; -1.41 (inactive) in [3]; -0.873 (inactive) in test [4]; 1.72 (inactive) in [6]; -0.46 (inactive) in test [14].
As to `CC(=O)NCCCC[C@@H]1NC(=O)[C@@H]2C[C@H](C(=O)NCc3ccc(F)cc3)[C@H](c3cccc(OCCO)c3)N2C1=O`, the composite z-score in test [1] was 0.631; in [5], 2.43; in test [7] it was 0.207; in test [8], 0.584; in [9], -0.515; in test [10], -0.0953. The composite z-score is 1.02 in test [11]; 0.0839 in test [12]; 0.0979 in [13]; 0.0733 in [15]; -0.895 in test [16]; -0.148 in test [17]. Besides, the composite z-score in test [18] is -0.488; in test [19], -0.047; in test [20] it was 0.101. For the same molecule, the z-score was 0.592 (inactive) in test [2]; 0.16 (inactive) in test [3]; 0.205 (inactive) in test [4]; 0.496 (inactive) in test [6]; 0.281 (inactive) in test [14].

The values above are taken from PubChem BioAssay.
